Compound activity deposited in PubChem BioAssay by National Center for Advancing Translational Sciences (NCATS).
IL1B secr inh – qHTS for Inhibitors of Inflammasome Signaling: IL-1-beta AlphaLISA Primary Screen; THP-1 LPS/ATP IL-1B secretion, AlphaLISA, 16 h; active compounds read low; activity change, % at 57.5 µM; hit rate 4.7% among 360,000; AID 743279, 2014; in the data active = activity change below about -50%; inconclusive = mostly about -30% to -49%; note: % is set by controls: 0 for no effect and ±100 for the full control effect
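Secreted IL-1B measured by AlphaLISA bead assay after 16 h compound exposure of THP-1 cells; compounds (final up to 57.5 uM) added 1 h before LPS (250 ng/mL) and ATP (1.25 mM) stimulation; lower signal means less secretion.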
HepG2 tox-1 – qHTS for Inhibitors of TGF-b: Cytotox Counterscreen | HepG2 CAGA-GFP viability, ATP luminescence, 18 h | Potency, µM (highest dose often 46.1 µM), for inactives: at the top dose activity change, negative = cytotoxicity, hits mostly cytotoxic | hit rate 0.76% among 410,000; note: potency is the fitted concentration of half-maximal effect
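CellTiter-Glo luminescence gave cytotoxicity after 18 hours at 37 degrees C. The cells were HepG2 CAGA-GFP in 1% FBS DMEM, stimulated with 500 pg/mL TGF-beta after compound addition. %Activity was normalised to no-cell wells (complete cell-killing) and DMSO (no toxicity), and curves were fitted and classified.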
DT40 TDP1 CPT – qHTS for Inhibitors of human tyrosyl-DNA phosphodiesterase 1 (TDP1): qHTS in cells in presence of CPT; hit rate 12% among 420,000; chicken DT40 Tdp1-/-;hTDP1 cells + 20 nM CPT, ATP luminescence, 48 h; Potency, µM (top dose mostly 46.2 µM), for inactives: at the top dose activity change, negative = growth inhibition, most hits filed as inhibitors; AID 686979, 2013; note: potency is the fitted concentration of half-maximal effect; % is set by controls: 0 for no effect and ±100 for the full control effect; nearly all actives have a fitted effect of over 55% in size
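Chicken DT40 Tdp1-/- cells stably complemented with human TDP1 were seeded at 400 cells/well in medium containing 20 nM camptothecin, exposed to pin-transferred compounds, and grown at 37 °C for at least 48 hr. Viability was read as ATP luminescence.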
TDP1 inh – qHTS Assay for Inhibitors of Tyrosyl-DNA Phosphodiesterase (TDP1) | Tyrosyl-DNA phosphodiesterase 1 (Homo sapiens), Q9NUW8 | recombinant TDP1, AlphaScreen DNA substrate cleavage | Potency, µM (doses to about 130 µM), for inactives: at the top dose activity change, negative = inhibition, hits mostly inhibitors | hit rate 0.28% among 350,000; note: potency is the fitted concentration of half-maximal effect; % is set by controls: 0 for no effect and ±100 for the full control effect; nearly all actives have a fitted effect of over 40% in size
Target sequence (Q9NUW8 whole entry, looked up): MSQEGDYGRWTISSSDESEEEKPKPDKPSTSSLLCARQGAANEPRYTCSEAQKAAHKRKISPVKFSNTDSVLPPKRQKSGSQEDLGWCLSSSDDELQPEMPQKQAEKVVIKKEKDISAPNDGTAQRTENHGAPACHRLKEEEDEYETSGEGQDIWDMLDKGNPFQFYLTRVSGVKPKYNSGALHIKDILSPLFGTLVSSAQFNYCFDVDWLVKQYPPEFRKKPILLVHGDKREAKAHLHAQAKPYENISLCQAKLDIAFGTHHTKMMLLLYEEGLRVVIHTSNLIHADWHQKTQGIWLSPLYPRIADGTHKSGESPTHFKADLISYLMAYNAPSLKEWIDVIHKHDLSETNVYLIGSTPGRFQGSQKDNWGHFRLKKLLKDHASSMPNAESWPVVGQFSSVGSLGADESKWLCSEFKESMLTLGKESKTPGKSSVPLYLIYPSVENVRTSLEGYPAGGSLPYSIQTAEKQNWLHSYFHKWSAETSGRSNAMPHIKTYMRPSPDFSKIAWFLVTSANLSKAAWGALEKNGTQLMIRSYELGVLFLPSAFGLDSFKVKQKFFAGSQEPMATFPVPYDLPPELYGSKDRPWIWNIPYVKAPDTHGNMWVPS
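Recombinant E. coli-expressed Tdp1 (1 nM) preincubated with compound 15 min at RT, then 5'-biotin/3'-phosphotyrosine-FITC DNA substrate (15 nM) added for 5 min. AlphaScreen beads (10 ug/ml) added, 10 min RT; tyrosine-FITC cleavage read as signal loss.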
DT40 TDP1 no CPT – qHTS for Inhibitors of human tyrosyl-DNA phosphodiesterase 1 (TDP1): qHTS in cells in absence of CPT | DT40 Tdp1-/- hTDP1 cells, no CPT, ATP luminescence, 48 h | Potency, µM (titrated, usually from 46.2 µM), for inactives: top-dose activity change, negative = growth inhibition, hits mostly inhibitors | hit rate 15% among 420,000; note: potency is the fitted concentration of half-maximal effect; % is set by controls: 0 for no effect and ±100 for the full control effect; nearly all actives have a fitted effect of over 55% in size
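Luminescent ATP content (CellTiter-Glo) served as the growth readout. Knockout chicken DT40 cells expressing human TDP1 were exposed to compounds without camptothecin for a minimum 48 hr at 37 °C.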
TGFb inhibitor – qHTS for Inhibitors of TGF-b | Potency, µM (highest dose often 46.1 µM), without a hit: at the highest dose activity, negative = inhibition, usual class: inhibitors | hit rate 1.2% among 410,000 | HepG2 CAGA-GFP TGF-b/SMAD3 reporter, GFP fluorescence, 18 h; TGF-beta stimulated, 500 pg/mL final; note: potency is the fitted concentration of half-maximal effect; % is set by controls: 0 for no effect and ±100 for the full control effect; nearly all actives have a fitted effect of over 65% in size
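TGF-beta reporter screen: HEPG2 CAGA-GFP, 1% FBS, 500 pg/mL TGF-beta final, 18 h; per-cell GFP summed per well; curves fitted and categorized by class.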
TGFb confirm – qHTS for Inhibitors of TGF-b: Confirmation of Cherry Picks; hit rate 63% among 1,600; Potency, µM (top dose mostly 46.1 µM), for the others: top-dose activity, negative = inhibition, actives largely listed as inhibitors; shares compounds with TGFb inhibitor; HepG2 CAGA-GFP TGF-b reporter, GFP fluorescence, 18 h; cells stimulated with TGF-beta, 500 pg/mL; note: potency is the fitted concentration of half-maximal effect; % is set by controls: 0 for no effect and ±100 for the full control effect; nearly all actives have a fitted effect of over 65% in size
HepG2 tox-2 – qHTS for Inhibitors of TGF-b: Cytotox Counterscreen for Cherry Picks; shares compounds with TGFb inhibitor; HepG2 CAGA-GFP viability, ATP luminescence, 18 h; cells stimulated with TGF-beta, 500 pg/mL; Potency, µM (highest dose often 46.1 µM), for inactives: at the highest dose activity, negative = cytotoxicity, actives largely listed as inhibitors; hit rate 27% among 1,600; AID 720535, 2013; note: potency is the fitted concentration of half-maximal effect; % is set by controls: 0 for no effect and ±100 for the full control effect; nearly all actives have a fitted effect of over 70% in size
TGFb CCL64 inh – qHTS for Inhibitors of TGF-b: CCL64 Cells Orthogonal Assay for Cherry Picks. Potency, µM (doses to about 46.1 µM), for the others: top-dose activity, negative = inhibition, actives largely listed as inhibitors. hit rate 41% among 1,600. AID 720536, 2013. CCL64 CAGA-GFP reporter, TGF-b stimulated, GFP fluorescence, 18 h. shares compounds with TGFb inhibitor; note: potency is the fitted concentration of half-maximal effect; nearly all actives have a fitted effect of over 65% in size
TGFb COP inh – qHTS for Inhibitors of TGF-b: Hit Validation in HepG2 Cells using COP promoter; shares compounds with TGFb inhibitor; hit rate 3% among 1,600; Potency, µM (doses to about 46.1 µM), for inactives: at the highest dose activity, negative = inhibition, actives largely listed as inhibitors; AID 720537, 2013; HepG2 COP-GFP TGF-b reporter, GFP fluorescence, 18 h; cells stimulated by added recombinant TGF-beta; note: potency is the fitted concentration of half-maximal effect; nearly all actives have a fitted effect of over 70% in size
* = called active by the depositor; ? = inconclusive; . = no result given; [ ] = remark or other dose. A selection: hits, their analogues and other compounds. The true share with any hit is near 19%. Unless noted, calls come from the whole dose curve; as a rule, active = well fitted curve in the direction sought with a large enough effect; inconclusive = small, poorly fitted or top-dose-only effect, or another doubt; inactive = no such curve, though single readings can be large; an effect the other way counts as inactive or inconclusive.

SMILES	IL1B secr inh	HepG2 tox-1	DT40 TDP1 CPT	TDP1 inh	DT40 TDP1 no CPT	TGFb inhibitor	others
O=C(O)c1cc(-c2ccc(C(F)(F)F)cc2)nc2n[nH]c(-c3ccccc3)c12	.	4.3%	7.2%	-1.3%	25.8%	29.1%
COc1cccc(NC(=O)C2Cc3ccccc3CN2C(=O)c2ccco2)c1 (centres undefined)	-11.7	-4.8%	?	5.6%	-29.2%	-10.2%
CCCn1nnnc1NCc1ccccc1OCc1cccs1	-2.5	5.4%	-24.7%	-2.3%	-6.6%	0.4%
S=C(NCc1ccc2c(c1)OCO2)NC1CCN(Cc2ccccc2)CC1	?	-6.7%	?	-5.8%	?	-5.6%
Oc1ccc(Nc2ccnc3cc(Cl)ccc23)cc1	-74.0*	-29.4%	?	5.5%	20.6µM*	?
N#Cc1ccccc1CSc1nc2ccsc2c(=O)n1Cc1ccccn1	18.7	6.2%	?	2.7%	?	5.7%
FC(F)Oc1ccc(-c2csc(=Nc3cccnc3)n2CC2CCCO2)cc1 (centres undefined)	-3.1	-54.1%	14.6µM*	-5.8%	13µM*	?	TGFb confirm=12.1%;HepG2 tox-2=-29.8%;TGFb CCL64 inh=-4.7%;TGFb COP inh=23.9%
COc1ccc(-c2nc3n(n2)C(c2ccc(OC)c(OC)c2)C(C(=O)Nc2cccnc2)=C(C)N3)cc1 (centres undefined)	.	-6.9%	-11.5%	4.7%	-4.1%	1.9%
CCc1ccc(N=CC23c4ccccc4C(c4ccccc42)C2C(=O)N(c4ccc(OC)cc4)C(=O)C23)cc1 (centres undefined)	-14.7	-28.0%	?	5.9%	18.4µM*	?
CNC(=S)N/N=C/c1cc(C)n(-c2ccc(Cl)c(Cl)c2)c1C	-8.3	-3.1%	23.1µM*	10.1%	?	12.6µM*	TGFb confirm=20.6µM*;HepG2 tox-2=?;TGFb CCL64 inh=?;TGFb COP inh=33.7%
Cc1ccc(N=Nc2ccc(O)c(/C=N\NC(=O)c3ccc(N)cc3)c2)cc1C	86.5	-21.5%	10.3µM*	-2.0%	13µM*	-2.4%
CCc1ccccc1NC(=O)CSc1nc2c(oc3ccccc32)c(=O)n1-c1ccccc1F	.	-14.1%	?	2.9%	18.4µM*	-20.4%
CC(=O)Nc1ccc(S(=O)(=O)c2ccnc3cc(Cl)ccc23)cc1	-102.6*	-74.6%	11.6µM*	.	9.2µM*	10µM*	TGFb confirm=23.1µM*;HepG2 tox-2=?;TGFb CCL64 inh=20.6µM*;TGFb COP inh=14.7%
CC(NCC(O)COCCC12CC3CC(CC(C3)C1)C2)c1ccccc1 (centres undefined)	-98.4*	7.08µM*	6.51µM*	-4.8%	14.6µM*	7.94µM*	TGFb confirm=?;HepG2 tox-2=20.6µM*;TGFb CCL64 inh=?;TGFb COP inh=?
COC(=O)[C@H]1C[C@@H]1[C@H](N)c1ccccc1	18.6	6.9%	0.0%	7.9%	-1.8%	13.4%
COc1ccc(-c2cc(NC(C)=O)c3ncc(-c4cccc(C(F)(F)F)c4)n3c2)c(OC)c1	-5.4	-24.5%	?	.	?	?
Cc1ccc(S(=O)(=O)NCC(=O)OCN2C(=O)c3ccccc3C2=O)cc1	17.0	-4.4%	?	2.3%	20.6µM*	-1.6%
CC[C@@H]1C(c2ccccc2)=NN(c2ccccc2)[C@H]1C(=O)N1CCOC1=O	4.8	-20.2%	0.0%	-8.8%[56.1 µM]	0.2%	?	TGFb confirm=-13.2%;HepG2 tox-2=0.1%;TGFb CCL64 inh=-2.4%;TGFb COP inh=-10.2%
COCCCNc1nnc(Cc2ccc(Cl)cc2)c(=O)[nH]1	24.3	-14.2%	0.411µM*	.	0.82µM*	-5.3%
CC(=O)c1cn(CC(=O)Nc2c(C)cccc2C)c2ccccc12	-14.8	-15.8%	10.3µM*	0.0%	8.2µM*	?	TGFb confirm=?;HepG2 tox-2=-10.1%;TGFb CCL64 inh=-2.6%;TGFb COP inh=-0.8%
O=C(CSc1oc(-c2ccc(F)cc2)nc1S(=O)(=O)c1ccc(Cl)cc1)c1ccccc1	.	-2.6%	16.4µM*	5.9%	14.6µM*	-19.2%
COc1ccc(N(CC(=O)NCC(C)C)S(=O)(=O)c2ccccc2)cc1	1.7	-8.1%	-17.1%	-3.6%	-13.8%	-4.6%
COC(=O)c1nnn(-c2cccc(C)c2)c1N	.	1.3%	.	0.6%	.	5.5%
Cc1ccc(CO)cc1	.	.	.	4.2%	.	.
Cc1ccc(C(=O)N(CC(=O)NC2CCCCC2)c2ccccc2F)s1	1.8	-40.5%	2.4%	0.0%	-32.5%	-16.5%
